Experiment [1] is described as follows: Drug repurposing screens with cells derived from glioblastoma tumor samples (AID 1345199). Further: nearly all actives have a fitted effect of over 40% in size. Further: potency means the concentration at half of the fitted maximal effect. On activity, negative = cell killing: on the % scale 0 is the no-effect control and ±100 the full control effect. The settings on record: GBM patient neurospheres viability, ATP luminescence, 48 h. An outline of the steps:
(§1)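 Primary testing used CD133+ neurospheres from four GBM patients, seven concentrations, 48 h exposure and ATP-based viability; confirmation added three slower-growing patient lines.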

A further experiment has as its system astro (control astrocytes). The description is as above. Conditions: viability, ATP luminescence, 48 h; series mostly up to 45.9 µM. An outline of the steps: as §1
A further experiment has as its system HeLa. Nature of the experiment: Primary qHTS to identify gynecologic anti-cancer compounds using libraries of approved drugs and bioactive compounds (AID 1345084). Further: nearly all actives have a fitted effect of over 55% in size. Further: potency means the concentration at half of the fitted maximal effect. The settings on record: Gynecologic cancer cell panel viability, ATPlite luminescence, 48 h; series mostly up to 57.5 µM. An outline of the steps: (§2)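 Cytotoxicity screen measuring ATP content by luciferase luminescence. Each compound is applied at five concentrations for 48 h at 37 C with 5% CO2.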
For orientation: In qHTS, concentration-response curves come from the screen itself.

Another experiment has as its system OV90. The experiment is described as above. Conditions: Gynecologic cancer cell panel viability, ATPlite luminescence, 48 h; series mostly up to 57.5 µM. An outline of the steps: as §2
A general note: In ATP-based viability assays light output follows the ATP content of the culture.

Another experiment has as its system PA-1. Described as above. Conditions: Gynecologic cancer cell panel viability, ATPlite luminescence, 48 h; series mostly up to 57.5 µM. The essentials:
as §2

The test system of another experiment is Tov-21-G. Described as above. The settings on record: Gynecologic cancer cell panel viability, ATPlite luminescence, 48 h; series mostly up to 57.5 µM. An outline of the steps: as §2
Another experiment relates to Tov112D. Described as above. Conditions: Gynecologic cancer cell panel viability, ATPlite luminescence, 48 h; series mostly up to 57.5 µM. An outline of the steps:
as §2

Another experiment has as its system JEG-3. The description is as above. The settings on record: Gynecologic cancer cell panel viability, ATPlite luminescence, 48 h; series mostly up to 57.5 µM. The essentials:
as §2

Experiment [2] has as its target Nuclear receptor subfamily 1 group I member 2 (Rattus norvegicus) (UniProt Q9R1A7). The experiment in a line: qHTS assay for small molecule activators of the rat pregnane X receptor (rPXR) signaling pathway (AID 651751; call rule not given here; further: 0% is about no effect). Conditions: rPXR reporter cells, luciferase (One-Glo), 24 h.
The next experiment deals with Hek293T. The experiment in a line: Primary qHTS to identify gynecologic anti-cancer compounds using libraries of approved drugs and bioactive compounds (AID 1345084). Further: nearly all actives have a fitted effect of over 55% in size. Further: potency means the concentration at half of the fitted maximal effect. The settings on record: Gynecologic cancer cell panel viability, ATPlite luminescence, 48 h, control line for the selectivity index; series mostly up to 57.5 µM. An outline of the steps:
as §2

[3] abbreviates: at 45.9 µM (top of the series), tumour line B.
The mark [4] stands for this setting: at 45.9 µM (top of the series), tumour line D.
The mark [5] stands for this setting: at 46.1 µM (top of the series), tumour line C.
Where [6] appears, read: at 46 µM (top of the series), tumour line A.

The results in this text go back to PubChem BioAssay (NCATS).

Molecules are shown by their SMILES. Unmarked numbers belong to inactive results. Inconclusive results are not listed. Active and inactive are the calls of the source. Unless noted, the call rests on the fitted dose curve; in most records, active means well fitted curve in the direction sought with a large enough effect; inconclusive means small, poorly fitted or top-dose-only effect, or another doubt; inactive means no such curve, though single readings can be large; an effect the other way counts as inactive or inconclusive.

Nuclear receptor subfamily 1 group I member 2 (Rattus norvegicus), sequence (Q9R1A7 whole entry, looked up): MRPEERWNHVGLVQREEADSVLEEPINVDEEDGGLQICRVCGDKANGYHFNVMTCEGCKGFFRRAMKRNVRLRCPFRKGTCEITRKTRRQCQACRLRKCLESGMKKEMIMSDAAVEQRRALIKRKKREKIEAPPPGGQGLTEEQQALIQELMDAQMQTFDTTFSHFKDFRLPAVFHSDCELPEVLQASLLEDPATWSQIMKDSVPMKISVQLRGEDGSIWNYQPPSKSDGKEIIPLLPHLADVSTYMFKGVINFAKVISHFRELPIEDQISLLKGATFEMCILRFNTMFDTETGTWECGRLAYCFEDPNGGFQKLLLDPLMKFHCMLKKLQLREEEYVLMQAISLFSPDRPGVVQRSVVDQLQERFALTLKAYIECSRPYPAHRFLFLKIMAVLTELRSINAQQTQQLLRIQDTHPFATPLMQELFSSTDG

`C[C@@H]1C(=O)NC2=Nc3cccc(Cl)c3CN21`: the values for the activity, negative = cell killing in experiment [1] (setting [3]), in experiment [1] (setting [4]) and in [1] (setting [5]) were -5.98%, -24.2% and -18.1%, respectively. Besides, in the experiment with astro, the Potency entry is “inactive”.

Regarding `N[C@H](CO)C(=O)O`, the values for the activity, negative = cell killing in experiment [1] (setting [3]), in experiment [1] (setting [4]) and in experiment [1] (setting [5]) were 4.31%, -24.3% and 2.37%, respectively. In the experiment on astro, the Potency entry was “inactive”.

In the case of `CCCC1O[C@@H]2C[C@H]3[C@@H]4CCC5=CC(=O)C=C[C@]5(C)[C@H]4[C@@H](O)C[C@]3(C)[C@]2(C(=O)CO)O1` (stereo not given in full), the results for the activity, negative = cell killing in experiment [1] (setting [3]), in [1] (setting [4]) and in experiment [1] (setting [5]) were -17.2%, -5.46% and -20.2%, respectively. Further, the Potency entry in the experiment with astro is “inactive”.

`COCc1c(C(C)C)nc(C(C)C)c(/C=C/[C@@H](O)C[C@@H](O)CC(=O)O)c1-c1ccc(F)cc1`: the Potency is 1.78 µM (active) in the experiment on HeLa; 1.78 µM (active) in the experiment on OV90; 2.82 µM (active) in the experiment with PA-1; 7.08 µM (active) in the experiment with Tov-21-G; 3.16 µM (active) in the experiment with Tov112D.

On to `CC1(C)CCC(NC(=O)[C@@H](N)CCC(=O)O)CC1`, for which the activity, negative = cell killing was -9.8% in experiment [1] (setting [3]), -20.2% in [1] (setting [4]), -26.1% in [1] (setting [6]) and -24.2% in experiment [1] (setting [5]). Besides, the Potency result in the experiment with astro was “inactive”.

In the case of `CCCCCCC[N+](CC)(CC)CCCCc1ccc(Cl)cc1`, the Potency is 10 µM (active) in the experiment with OV90, 4.47 µM (active) in the experiment on PA-1, 20 µM (active) in the experiment with Tov-21-G and 8.91 µM (active) with astro.

In the case of `CNCCC=C1c2ccccc2CCc2ccccc21`, in experiment [1] (setting [5]), the activity, negative = cell killing is -6.98%. For the same molecule, the Potency was 6.31 µM (active) in experiment [1] (tumour line A), 22.4 µM (active) in [1] (tumour line B) and 11.2 µM (active) in the experiment on astro.

For the molecule `C[N+]1(CCCCC[N+]2(C)CCCC2)CCCC1`, the activity, negative = cell killing is 0.364% in [1] (setting [3]), -0.863% in experiment [1] (setting [4]), -3.4% in [1] (setting [6]) and -6.31% in [1] (setting [5]). Further, in the experiment on astro, the Potency entry was “inactive”.

`Oc1c(I)cc(Cl)c2cccnc12`: the Potency result in the experiment on HeLa and with JEG-3 was “inactive” in each case. Moreover, in experiment [1] (setting [5]), the activity, negative = cell killing is -11.9%. Further, the Potency in experiment [1] (tumour line A) and in experiment [1] (tumour line B) was 17.8 µM (active) in each case. Besides, the max response in [2] was -1.19%.

Consider `C[C@@H]1CN(CCCn2c3ccccc3c3ccccc32)C[C@H](C)N1`, for which the Potency was 25.1 µM (active) in the experiment with OV90 and 12.6 µM (active) with astro.

`CC(C)COC(=O)OCN1C(=O)CN(CCN2CC(=O)N(COC(=O)OCC(C)C)C(=O)C2)CC1=O`: the activity, negative = cell killing in experiment [1] (setting [3]) is -7.7%; in experiment [1] (setting [4]), -16.2%; in experiment [1] (setting [6]), -10.8%; in experiment [1] (setting [5]), -11%. Besides, the Potency result with astro was “inactive”.

For the molecule `CCCCOc1cc(C(=O)NCCN(CC)CC)c2ccccc2n1`, the Potency result with Hek293T, in the experiment with JEG-3 and in the experiment on Tov112D was “inactive” in each case. In addition, the activity, negative = cell killing in [1] (at 20 µM (top of the series), tumour line C) is 9.91%; in experiment [1] (at 21.2 µM (top of the series), tumour line B), -15.3%. Also, the Potency in [1] (tumour line A) was 3.98 µM (active).

On to `CC[C@H](C)C(=O)O[C@H]1CCC=C2C=C[C@H](C)[C@H](CC[C@@H]3C[C@@H](O)CC(=O)O3)[C@H]21`, for which, in the experiment with astro, the Potency is 2 µM (active).
